Screening results from PubChem.
Rows were chosen to be rich in hits. Some 2.4% of all compounds tested hit in one or more screens of this group.
PABP1 MLLE inh: inhibitors of microRNA-mediated deadenylation, human PABP1 MLLE binding; GST-MLLE / FITC-PAM2 fluorescence polarization; inhibition, % at 20 µM; actives 0.36% (n = 360,000); AID 588489; in the data active = inhibition above about 35%, passing the limit was not always enough;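 also: plate controls were DMSO wells with GST-MLLE for no effect and wells lacking GST-MLLE protein for full effect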
eIF4H inh: inhibitors of RNA binding by human eIF4H; Q15056; eIF4H fluorescence polarization binding assay; inhibition, % at 35 µM; actives 0.94% (n = 290,000); AID 2012;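 also: calls also rest on retests at 20 µM and on dose response follow-up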
PERK inh: human PERK inhibition, primary cell-based screen | actives 0.17% (n = 220,000) | CHO PERK-DD fusion, SEAP luminescence translation reporter | AID 1416 | Q9NZJ5 | inhibition, % at 5.6 µM;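 active = inhibition above the mean inhibition of all tested compounds plus 3 SD, set separately per screening campaign, cut at about 2.9% in these data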;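 also: PERK kinase domain activated by AP20187 dimerizer at 100 nM; 0% = DMSO with dimerizer and 100% = rapamycin at 8.4 µM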
Target sequence (Q9NZJ5 whole entry, looked up, the tested form may be a part): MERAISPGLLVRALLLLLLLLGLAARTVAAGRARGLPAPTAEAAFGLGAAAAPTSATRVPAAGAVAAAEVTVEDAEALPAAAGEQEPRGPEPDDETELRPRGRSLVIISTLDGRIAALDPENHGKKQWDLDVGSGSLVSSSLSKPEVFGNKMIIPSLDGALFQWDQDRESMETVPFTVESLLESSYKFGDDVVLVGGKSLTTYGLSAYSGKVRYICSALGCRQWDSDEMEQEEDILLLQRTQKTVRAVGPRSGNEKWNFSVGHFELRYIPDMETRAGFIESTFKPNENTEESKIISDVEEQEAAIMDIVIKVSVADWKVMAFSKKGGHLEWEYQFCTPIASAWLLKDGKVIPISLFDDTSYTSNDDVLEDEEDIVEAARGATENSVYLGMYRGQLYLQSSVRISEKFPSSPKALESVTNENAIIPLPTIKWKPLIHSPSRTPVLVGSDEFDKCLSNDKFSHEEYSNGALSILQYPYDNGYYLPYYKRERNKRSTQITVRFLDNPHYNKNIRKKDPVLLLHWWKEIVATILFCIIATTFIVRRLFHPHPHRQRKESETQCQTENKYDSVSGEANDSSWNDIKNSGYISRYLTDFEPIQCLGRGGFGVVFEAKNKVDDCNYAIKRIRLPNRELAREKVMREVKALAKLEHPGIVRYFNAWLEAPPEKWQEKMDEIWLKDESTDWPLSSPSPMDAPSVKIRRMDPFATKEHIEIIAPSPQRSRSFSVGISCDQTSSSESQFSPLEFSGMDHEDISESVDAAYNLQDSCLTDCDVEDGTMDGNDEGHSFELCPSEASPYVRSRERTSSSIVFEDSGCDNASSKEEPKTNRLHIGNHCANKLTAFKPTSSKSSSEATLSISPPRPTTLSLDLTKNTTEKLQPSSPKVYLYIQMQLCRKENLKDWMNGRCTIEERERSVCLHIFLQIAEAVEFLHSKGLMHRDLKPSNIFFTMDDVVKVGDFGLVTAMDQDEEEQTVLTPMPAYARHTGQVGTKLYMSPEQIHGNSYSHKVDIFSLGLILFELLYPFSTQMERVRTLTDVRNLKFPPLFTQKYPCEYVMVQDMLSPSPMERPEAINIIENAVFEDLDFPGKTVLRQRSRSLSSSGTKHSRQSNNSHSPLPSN
PABP polyA inh: blocks human PABP binding to poly(A) RNA; P11940; fluorescence polarization; inhibition, % at 35 µM; actives 1% (n = 290,000); AID 2014;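 also: calls also rest on retests at 20 µM and on dose response follow-up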
eIF4E-4G inh: eIF4E/eIF4G interaction inhibition in translation initiation; TR-FRET eIF4E-eIF4GI(517-606) binding, 2 h; inhibition, % at 21.7 µM; actives 0.37% (n = 220,000);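 active = inhibition above about 30%, limit read from the data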;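 also: 0% = full FRET control wells and 100% = background wells lacking eIF4GI fragment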
PfM18AAP inh: blocks P. falciparum M18 aspartyl aminopeptidase; inhibition, % at 7.35 µM; recombinant PfM18AAP, H-Glu-NHMec fluorogenic cleavage; actives 1.2% (n = 290,000); AID 1822;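 active = inhibition above the campaign mean inhibition over all tested compounds plus 3 SD, cut at about 28% in these data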;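 also: 0% = plate median of test compound wells and 100% = 2 mM ZnCl2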
The depositor's hits bear a star; ? = inconclusive; · = no result shown; + = active, no number; [ ] = remark or other dose. Unless noted, no rule for the calls is given here.

SMILES	PABP1 MLLE inh	eIF4H inh	PERK inh	PABP polyA inh	eIF4E-4G inh	PfM18AAP inh
O=C(O)c1ccc2c(c1)C(=O)/C(=C/c1ccccc1)C2=O	39.9*	83.2	0.9	8.4	9.4	10.1
c1coc(-c2nnc(-c3ccco3)nn2)c1	38.2*	99.1*	·	75.6*	·	53.8*
C=CCN(CC=C)C(=O)c1ccc(OC2CCN(C(C)=O)CC2)c(OC)c1	-7.2	2.5	·	-5.6	·	-15.7
COc1cc(NC(=O)c2ccnc(N)c2)cc(C(=O)Nc2cccc(C(F)(F)F)c2)c1	10.5	-13.2	·	2.7	-4.1	·
Cc1cc2ccccc2n1CCNC(=O)c1ccc(Br)o1	42.7*	58.6*	1.2	51.6*	-1.1	5.5
CCOc1cc(C2C3=C(CCCC3=O)N(CC(=O)O)C3=C2C(=O)CCC3)ccc1OC	60.1*	5.8	·	7.3	·	8.8
Cc1nn(CC(=O)N2CCC(N3CCCCC3)CC2)c(=O)c2c1sc1ccccc12	1.7	27.1	·	17.2	·	1.2
N#CC1=C(N)Oc2cc(N)ccc2C1c1cccc(F)c1 (stereo unspecified)	-18.9	-2.0	·	10.8	·	-0.9
CCN(CC)CCOC(=O)C(c1ccccc1)c1ccccc1	-10.9	-8.2	0.8	-1.0	0.2	2.1
CCOC(=O)C1CCCN(C(=O)Cn2nc(C)c3c(C)n(-c4ccccc4)nc3c2=O)C1 (stereo unspecified)	-6.8	-21.9	·	8.7	·	0.4
CCOC(=O)NC(=O)/C(C#N)=N\Nc1cccc(Cl)c1	15.0	3.3	1.7	-9.6	-3.5	0.4
CCOc1ccc(C(=O)NC(=S)N(Cc2ccccc2)Cc2ccccc2)cc1	24.8	-3.1	-1.5	2.1	-7.0	0.8
COc1cccc2c(=O)n(CC(=O)Nc3ccccc3F)ccc12	2.1	?	0.1	12.5*	4.0	6.3
N#C/C(=C\c1ccc(C(=O)O)cc1)c1ccccn1	-3.8	64.2*	1.8	0.6*	0.2	-6.1
Cc1nc2nc(-c3ccccc3)cc(=O)n2[nH]1	-6.0	-19.1	3.0*	4.2	2.5	3.4
CCC(C)Cn1c(C(C)O)nc2ccccc21 (stereo unspecified)	-4.3	+	0.2	60.9	-2.8	1.1
Oc1ccc(NC(=S)Nc2ccc(F)cc2)cc1	13.5	-7.4	·	-9.4	·	2.7
CCN1C(=O)CC(C(=O)OC)=C1C	-2.7	2.8	-0.6	-0.9	-0.7	7.0
Cc1oc(C(C)(C)C)cc1C(=O)N1CCN(c2ncccc2C(F)(F)F)CC1	6.5	-6.6	0.6	1.6	-0.1	-6.9
COc1cccc(CN2CCC2(C)C(=O)Nc2cccc(Oc3ccccc3)c2)c1OC (stereo unspecified)	-1.0	·	·	·	·	·
c1ccc(CSc2nnc3c(n2)OC(c2ccco2)Nc2ccccc2-3)cc1 (stereo unspecified)	8.9	4.0*	0.9	99.4	-11.4	-5.1
COc1ccc(NC(=O)c2cccc(N3C(=O)NC4CC3(C)Oc3ccccc34)c2)cc1 (stereo unspecified)	-5.8	-4.9	-1.6	1.1	0.0	1.8
O=C(NC(=S)Nc1cccnc1)c1cccs1	39.2*	3.6	0.7	-2.3	-5.5	2.6
CC1(C)C(=O)Nc2ccccc2N1C(=O)COc1ccc(S(=O)(=O)N2CCOCC2)cc1Cl	-19.6	64.3	-0.7	20.8*	18.9	0.3
N#Cc1c(-c2ccco2)cc(-c2ccc(F)cc2)nc1N	-62.9	62.1*	1.8	75.7*	·	0.1
SMILES	PABP1 MLLE inh	eIF4H inh	PERK inh	PABP polyA inh	eIF4E-4G inh	PfM18AAP inh
CCN(CC)S(=O)(=O)c1ccc(NC(=O)CCC2CCCCC2)cc1	10.5	-14.5	-0.4	0.0	-1.5	13.6
COc1ccccc1Oc1ccc2c(c1)C(=O)N(c1cccc(O)c1)C2=O	-3.8	-0.7	-0.6	4.4	9.4	31.0*
NS(=O)(=O)c1ccc(NC(=O)c2ccc(-c3ccccc3)cc2)cc1	4.7	60.5	1.6	3.1	14.6	-13.0
CCOc1cc(Br)cc(C(c2c(C(=O)O)[nH]c3ccccc23)c2c(C(=O)O)[nH]c3ccccc23)c1O	6.1	32.3	·	39.0	·	7.6
N#C/C(=C(/O)COC(=O)c1ccccc1O)c1nc2ccccc2s1	-7.8	56.5	0.6	19.9*	7.1	-0.4
CCOC(=S)N/C(=N\S(=O)(=O)c1ccccc1)c1ccccc1	15.7	2.7	-0.2	11.6	0.1	1.0
CCSc1nnc(NC(=O)c2cc(-c3ccccc3O)n[nH]2)s1	-6.7	7.4	3.8*	-1.2	-3.1	4.7
O=C(O)CSc1ccccn1	10.4	-3.4	1.4	7.0	33.3*	-0.5
CCC1CCc2c(sc(N)c2C(N)=O)C1 (stereo unspecified)	-5.3	·	0.3	·	-3.7	23.3
O=C1/C(=C\c2ccc(Br)o2)SC(=Nc2ccccc2)N1c1ccccc1	8.5	55.0*	0.2	12.1*	5.6	4.8
CC(C)(C)N1C(=O)Cc2c1nc(N)c1c(N)nc(N3CCCCC3CO)c(C#N)c21 (stereo unspecified)	-6.6	?	0.0	?	-11.5	13.8
Cn1c(=O)c2c(ncn2CC(O)CNc2ccc(Br)cc2)n(C)c1=O (stereo unspecified)	13.7	-1.2	-0.1	3.3	2.5	1.6
N#C/C(=C\c1ccco1)C(=O)Nn1cnnc1	3.0	-8.3	0.8	-7.8	-2.0	31.6*
Cc1ccc(C(c2sc3nc(C)nn3c2O)N2CCOCC2)cc1 (stereo unspecified)	-3.7	-9.0	-1.6	-4.8	7.2	3.2
COCc1cccc(N2C(=O)CC(C3C=C(C)C4C(=O)N(c5cccc(COC)c5)C(=O)C4C3)C2=O)c1 (stereo unspecified)	9.0	-1.8	-0.4	-6.4	-1.5	1.4
Cn1cnnc1SCC(=O)c1ccc2c(c1)NC(=O)CO2	-33.7	·	·	·	·	·
S=c1[nH]cc2cnccn12	69.5*	·	·	·	·	·
COCCCNC(=O)c1cc(S(=O)(=O)N2CCOCC2)ccc1SCc1cccc(OC)c1OC	2.0	-7.0	0.1	-9.2	3.0	20.6
Oc1ccccc1C=NN1CCCCCC1	-15.7	·	·	·	·	·
COC(=O)c1sc(N2C(=O)C(O)=C(C(=O)c3ccc(C)o3)C2c2ccco2)nc1C (stereo unspecified)	-18.9	52.2*	·	34.4*	·	17.4
CCCCc1nc2cc(C(=O)N3CCCC3)ccc2o1	-3.2	3.2	·	-8.0	·	4.6
CC1=CC(=O)C(C(C)=Nc2ccccc2[N+](=O)[O-])C(=O)O1 (stereo unspecified)	-1.1	·	·	·	·	·
COc1ccc(C(=O)CC(c2ccccc2)C2C(=O)CCCC2=O)cc1 (stereo unspecified)	8.7	44.2	-1.0	21.8	-4.5	30.9*
Nc1c(C(=O)NCc2ccco2)sc2nc3c(cc12)C(=O)CCC3	14.4	88.8*	0.4	75.5*	31.7*[fluorescence artefact?]	13.2
